Data from PubChem BioAssay AID1476 (National Center for Advancing Translational Sciences (NCATS), 2009).
Out of some 200,000 compounds screened, about 4,500 (2.2%) were called active. Not shown: some 12% with an inconclusive outcome. The list comes from a sample in which actives are over-represented; it also holds similar structures and randomly drawn compounds. Values without a mark were called inactive. Calls come from the whole dose curve; as a rule, active = well fitted inhibition curve with a large enough effect; inconclusive = small, poorly fitted or top-dose-only effect, or effect the other way; inactive = flat fitted curve, though single readings scatter.

The compounds below were run against Cruzipain (Trypanosoma cruzi) (UniProt P25779) (assay: qHTS Assay for Promiscuous and Specific Inhibitors of Cruzain (without detergent)). Conditions: purified cruzain, Z-FR-AMC fluorescence, no detergent.
Method in brief: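 Detergent-free condition (0.00005% Triton X-100) in acetate buffer pH 5.5 with DTT. 1.5 nM enzyme and compound were pre-mixed 15 min, then 2 uM Z-FR-AMC substrate added; reaction progress from fluorescence change between first and third reads (60 s).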
Note: nearly all actives have a fitted effect of over 40% in size.
Potency is the fitted concentration of half-maximal effect.
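Throughout, for max response, negative = inhibition: plate controls were enzyme without inhibitor for no effect and buffer without enzyme for full effect.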

Chain of Cruzipain (Trypanosoma cruzi) (P25779 123-467 limits assumed): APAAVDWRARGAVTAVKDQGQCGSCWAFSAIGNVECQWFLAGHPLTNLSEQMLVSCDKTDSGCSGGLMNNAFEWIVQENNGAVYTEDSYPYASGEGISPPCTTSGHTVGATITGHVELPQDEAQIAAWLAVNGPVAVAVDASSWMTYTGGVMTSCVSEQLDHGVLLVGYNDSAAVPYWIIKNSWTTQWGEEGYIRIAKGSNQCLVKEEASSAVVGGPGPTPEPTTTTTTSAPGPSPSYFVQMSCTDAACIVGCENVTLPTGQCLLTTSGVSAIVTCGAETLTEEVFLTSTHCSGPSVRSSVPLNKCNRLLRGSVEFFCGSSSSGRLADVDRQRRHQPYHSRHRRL

Question: With `O=C(NCc1ccccc1Cl)c1cccn1-c1nnc(N2CCCCC2)s1` as the compound, how does the max response, negative = inhibition read?
Answer: -7.04%

Question: How did the Potency turn out when `Cc1ccc(-c2c3c(=O)n(C)c(=O)n(C)c3cn2-n2cnnc2)cc1` was run?
Answer: 12.6 µM (active)

Question: With `O=C(NCCc1csc(-c2ccc(C(F)(F)F)cc2)n1)C(=O)Nc1ccc(F)c(Cl)c1` as the compound, how does the max response, negative = inhibition read?
Answer: -2.67%

Question: `O=C(c1ccc(Br)cc1)N(Cc1cccs1)c1ccc(F)cc1` was tested. Which max response, negative = inhibition did it give?
Answer: 11.6%

Question: With `COc1cccc(NC(=O)c2ccc(Cn3cc([N+](=O)[O-])cn3)o2)c1` as the compound, how does the max response, negative = inhibition read?
Answer: 3.2%

Question: For `CCOC(=O)c1ccc(-c2ccc(/C=C(\C#N)C(=O)Nc3ccc(OCC)cc3)o2)cc1`, which max response, negative = inhibition is on record?
Answer: -8.32%

Question: `Cc1ccc(CCNC(=O)c2ccc(CNS(=O)(=O)c3ccc(C)cc3)cc2)cc1` was tested. Which max response, negative = inhibition did it give?
Answer: -23%

Question: Which max response, negative = inhibition does the source give for `Fc1ccc2nc(N3CCCCC3)sc2c1` here?
Answer: 2.08%

Question: For `Cc1ccc2nc(COc3cccc(NC(=O)c4ccccc4Cl)c3)cc(=O)n2c1`, which max response, negative = inhibition is on record?
Answer: -3.57%

Question: Which Potency does the source give for `c1ccc(CSc2ncnc3c2sc2nc(N4CCOCC4)c4c(c23)CCCC4)cc1` here?
Answer: 3.16 µM (active)

Question: Which max response, negative = inhibition does the source give for `Cc1ccccc1CNC(=O)CCc1cn(Cc2ccccc2C)c2ccccc12` here?
Answer: 0.523%

Question: With `Cc1nnc(N2CCCC(C(=O)NCCN(C)C)C2)c2nn(-c3ccccc3)c(C)c12` (stereo not drawn) as the compound, how does the max response, negative = inhibition read?
Answer: -14.7%

Question: For `CCOc1ccc(C2C(C(=O)Nc3ccc(Cl)cc3)=C(C)Nc3nc(C(F)(F)F)nn32)cc1` (stereo not drawn), which max response, negative = inhibition is on record?
Answer: 3.69%

Question: For `Cc1ccc(C2C=C(c3ccc(Cl)cc3)Nc3nc(NC(=O)CCC(=O)O)nn32)cc1` (stereo not drawn), which max response, negative = inhibition is on record?
Answer: -6.04%

Question: For `O=C(CCCN1C(=O)/C(=C\c2ccco2)SC1=S)Nc1cccc2ccccc12`, which max response, negative = inhibition is on record?
Answer: -12.6%

Question: For `COc1cccc(NC(=S)NCCCN2CCOCC2)c1`, which max response, negative = inhibition is on record?
Answer: 9.47%

Question: Which Potency does the source give for `Cc1ccc(-c2nn(-c3ccccc3)cc2/C=N/NC(=O)c2ccc3c(c2)OCO3)cc1` here?
Answer: 25.1 µM (active)

Question: With `O=C(COc1ccc2ccccc2c1)N1CCN(C(=O)c2cccs2)CC1` as the compound, how does the max response, negative = inhibition read?
Answer: 12.1%

Question: For `Brc1ccc(-c2csc(N/N=C/c3ccc4c(c3)OCO4)n2)cc1`, which Potency is on record?
Answer: 10 µM (active)

Question: With `CC(C)=CC(=O)Nc1nnc(-c2ccc(F)cc2)s1` as the compound, how does the Potency read?
Answer: 12.6 µM (active)

Question: How did the max response, negative = inhibition turn out when `CCOC(=O)C1=C(C)NC(C)=C(C(=O)OCC)C1c1ccccn1` was run?
Answer: 6.72%

Question: `O=C(Nc1ccc2c(c1)OCO2)c1sc2cc(Cl)ccc2c1Cl` was tested. Which Potency did it give?
Answer: 10 µM (active)

Question: Which max response, negative = inhibition does the source give for `O=C(NCCN1CCOCC1)[C@H](Cc1ccccc1)N1C(=O)c2ccccc2C1=O` here?
Answer: -6.89%

Question: `Cc1ccc(-n2ncc3c(N4CCC(C(N)=O)CC4)ncnc32)cc1` was tested. Which max response, negative = inhibition did it give?
Answer: 17.2%

Question: With `COc1ccccc1NC(=O)CSC1=Nc2ccccc2C2=NC(CC(=O)NCc3cccs3)C(=O)N12` (stereo not drawn) as the compound, how does the max response, negative = inhibition read?
Answer: -5.88%

Question: With `COC(=O)c1cc(NC(=O)c2sc3ccccc3c2Cl)cc(C(=O)OC)c1` as the compound, how does the max response, negative = inhibition read?
Answer: -7.2%

Question: How did the max response, negative = inhibition turn out when `Cc1ccc(C)c(NC(=O)CSC2=Nc3ccccc3N=C(c3ccc(F)cc3)C2)c1` was run?
Answer: 1.61%

Question: With `Oc1ccc(-c2nc3ccc(Cl)cn3c2Nc2ccc3c(c2)OCO3)cc1` as the compound, how does the max response, negative = inhibition read?
Answer: -3.92%

Question: With `COc1ccc(C2=NS(=O)(=O)N(C)C(C(=O)NC(C)c3ccccc3)=C2)cc1` (stereo not drawn) as the compound, how does the max response, negative = inhibition read?
Answer: -27.6%

Question: With `O=C(CCn1c(=S)[nH]c2ccccc2c1=O)NCCCN1CCCC1=O` as the compound, how does the max response, negative = inhibition read?
Answer: 7.76%

Question: How did the max response, negative = inhibition turn out when `O=C(CCc1nc(CN2CCN(S(=O)(=O)c3ccc(Br)cc3)CC2)no1)N1CCCCC1` was run?
Answer: 27%

Question: With `CCNC(=S)N(CCc1c(C)[nH]c2ccc(C)cc12)Cc1ccco1` as the compound, how does the max response, negative = inhibition read?
Answer: -13.2%

Question: For `CCOCCCNC(=O)c1ccc2nc(CCc3ccccc3)oc2c1`, which max response, negative = inhibition is on record?
Answer: -6.83%

Question: With `COCCNC(=O)CSc1c(C)cnc2c1c(=O)n(C)c(=O)n2C` as the compound, how does the max response, negative = inhibition read?
Answer: 7.18%

Question: `COc1ccc(OC)c(NC(=O)Cn2c(=O)n(Cc3ccccc3)c(=O)c3ccccc32)c1` was tested. Which max response, negative = inhibition did it give?
Answer: -9.43%

Question: `Cc1ccccc1NC(=O)Cn1c(=O)n(CC2CCC(C(=O)NCCc3ccccc3)CC2)c(=O)c2ccccc21` (stereo not drawn) was tested. Which max response, negative = inhibition did it give?
Answer: 3.54%

Question: `O=C(Nc1nncs1)c1cccc(S(=O)(=O)N2CCCCC2)c1` was tested. Which max response, negative = inhibition did it give?
Answer: 0.0572%

Question: For `COc1ccc(CNC(=O)c2ccc3c(c2)nc2n3CCOC2)c(OC)c1`, which max response, negative = inhibition is on record?
Answer: -7.25%

Question: Which max response, negative = inhibition does the source give for `CC(C)OCCCNc1ncnc2c1[nH]c1ccc(F)cc12` here?
Answer: -22.4%

Question: `Cc1ccccc1CN1C(=O)c2ccccc2Sc2ccc(C(=O)NCCCN3CCOCC3)cc21` was tested. Which max response, negative = inhibition did it give?
Answer: -3.52%

Question: Which max response, negative = inhibition does the source give for `Cc1ccc(Cn2cc(CCC(=O)NCc3ccc(OC(C)C)cc3)c3ccccc32)cc1` here?
Answer: 6.72%

Question: How did the max response, negative = inhibition turn out when `Cc1cc(C)c(NC(=O)CS(=O)CC(=O)Nc2cccnc2)c(C)c1` (stereo not drawn) was run?
Answer: -6.14%

Question: For `CCN(c1ncnc2c1cnn2-c1ccc(C)cc1)C1CCCCC1`, which max response, negative = inhibition is on record?
Answer: 2.47%

Question: With `COc1ccc(CCNC(=O)CCCn2c(=O)c3ccccc3n(Cc3ccc(F)cc3Cl)c2=O)cc1OC` as the compound, how does the max response, negative = inhibition read?
Answer: 13.2%

Question: Which Potency does the source give for `COc1ccc(C(=O)Nc2nc(-c3ccc(OC)cc3)c(-c3ccc([N+](=O)[O-])cc3)s2)cc1` here?
Answer: 7.94 µM (active)

Question: For `O=C(NC1CC(=O)N(c2ccc(F)cc2)C1)c1ccc(S(=O)(=O)N2CCCC2)cc1` (stereo not drawn), which max response, negative = inhibition is on record?
Answer: 8.64%

Question: `CCOC(=O)c1c(NC(=O)/C=C/c2ccc(OC)cc2)sc2c1CCC(C)C2` (stereo not drawn) was tested. Which max response, negative = inhibition did it give?
Answer: -18.7%

Question: How did the max response, negative = inhibition turn out when `CC(C)CC(NS(=O)(=O)c1ccc2c(c1)oc(=O)n2C)C(=O)NCc1ccccc1Cl` (stereo not drawn) was run?
Answer: -14%

Question: With `CCOC(=O)c1cccc(NS(=O)(=O)c2cn(C)c(C)n2)c1` as the compound, how does the max response, negative = inhibition read?
Answer: 6.22%

Question: `Cn1nc(-c2ccccc2)c(CSc2cccc(Cl)c2)c1Cl` was tested. Which max response, negative = inhibition did it give?
Answer: 2.52%

Question: Which Potency does the source give for `O=[N+]([O-])c1ccc(N2CCN(S(=O)(=O)c3ccccc3)CC2)cc1N1CCc2ccccc2C1` here?
Answer: 7.94 µM (active)

Question: How did the max response, negative = inhibition turn out when `COc1ccccc1OCCCn1c(-c2ccc(Cl)cc2)nc2ccccc2c1=O` was run?
Answer: 3.21%

Question: For `COC(=O)c1ccc(CSc2nc3ccccc3c(=O)n2-c2cccc(OC)c2)o1`, which Potency is on record?
Answer: 25.1 µM (active)

Question: How did the max response, negative = inhibition turn out when `COC(=O)C(NC(=O)c1ccc(OC)cc1)(Nc1ncc(S(=O)(=O)c2ccc([N+](=O)[O-])cc2)s1)C(F)(F)F` (stereo not drawn) was run?
Answer: -9.17%

Question: `CCc1ccccc1OCCSc1nc(-c2cccs2)nc2cc(=O)[nH]n12` was tested. Which Potency did it give?
Answer: 3.16 µM (active)

Question: With `c1cnc(Nc2nc(-c3ccc4ccccc4c3)cs2)nc1` as the compound, how does the Potency read?
Answer: 3.98 µM (active)

Question: `Cc1ccc(-n2c(SCC(=O)Nc3ncc(Cl)cc3Cl)nc3ccccc32)cc1` was tested. Which Potency did it give?
Answer: 20 µM (active)

Question: How did the max response, negative = inhibition turn out when `Cc1ccc(Cl)cc1NC(=O)NC1COc2ccccc2C1` (stereo not drawn) was run?
Answer: -7.18%
